FLuc inh-1 = blocks purified firefly luciferase enzyme activity. P08659. purified P. pyralis luciferase, luminescence, biochemical. Potency, µM (series often up to 115 µM), actives largely listed as inhibitors. 76,000 tested, 2.5% active. AID 1347043; further: on the % scale 0 is the no-effect control and ±100 the full control effect; nearly all actives have a fitted effect of over 65% in size
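Biochemical qHTS: compound (6-point titration) added to 10uM D-luciferin plus 10uM ATP in Tris acetate pH 7.5 buffer with Mg, Tween-20 and BSA, then purified enzyme at 10nM; light output imaged.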
HEK293 tox = HEK 293 cell cytotoxicity. HEK 293 viability, ATP luminescence (CellTiter-Glo), 48-72 h. Potency, µM (top dose mostly 115 µM), for the others: at the highest dose activity change, negative = cytotoxicity, hits mostly inhibitors. 94,000 tested, 6.6% active. AID 1345083; further: on the % scale 0 is the no-effect control and ±100 the full control effect; nearly all actives have a fitted effect of over 60% in size
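Read-out: CellTiter-Glo ATP luminescence. Cells: HEK 293, 250 cells/well. Exposure: 48 or 72 hr, 37 degree Celsius.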
NIH3T3 tox = kills NIH 3T3 cells; NIH 3T3 viability, CellTiter-Glo ATP luminescence, 48-72 h; 94,000 tested, 4.3% active; Potency, µM (highest dose often 96.7 µM), without a hit: top-dose activity change, negative = cytotoxicity, hits mostly inhibitors; further: on the % scale 0 is the no-effect control and ±100 the full control effect; nearly all actives have a fitted effect of over 55% in size
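Viability of NIH 3T3 cells after 48 or 72 hr compound treatment at 37 °C was assessed by CellTiter-Glo, with luminescence imaged following a 10 min room-temperature step.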
SNCA expr inhib = SNCA gene expression inhibition; HEK-293 SNCA-luciferase knock-in, luminescence, 24 h; 140,000 tested, 0.17% active; AID 1671194; Potency, µM (doses to about 57.2 µM), inactives show top-dose activity change, negative = inhibition, most hits filed as inhibitors;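 further: plate controls were DMSO cells for no effect and cell-free wells for full effect; nearly all actives have a fitted effect of over 45% in size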
SNCA viab count = counter-screen for SNCA expression inhibitors: cell viability; HEK-293-SNCA-luc viability, GF-AFC fluorescence, 24 h; Potency, µM (series often up to 57.1 µM), without a hit: at the highest dose activity change, negative = cytotoxicity, most hits filed as cytotoxic; 150,000 tested, 0.12% active;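 further: 0% = DMSO-treated cells and -100% = medium-only wells without cells; nearly all actives have a fitted effect of over 30% in size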
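HEK-293-SNCA-luc cells (1500/well) plated 24 h, then exposed 24 h to a dilution series; GF-AFC added 30 min at 37C, fluorescence 405/540 nm; normalised to medium-only and DMSO wells, Hill fit.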
hNpr1 antagonist = antagonists of human natriuretic peptide receptor Npr1 | P16066 | HEK293 hNpr1 GloSensor cGMP, ANP-stimulated luminescence | Potency, µM (titrated, usually from 46.3 µM), for inactives: at the top dose activity change, negative = inhibition, most hits filed as inhibitors | 76,000 tested, 1.6% active | AID 1347048; calls by dose curve; further: on the % scale 0 is the no-effect control and ±100 the full control effect; nearly all actives have a fitted effect of over 60% in size
Target sequence (P16066 whole entry, looked up): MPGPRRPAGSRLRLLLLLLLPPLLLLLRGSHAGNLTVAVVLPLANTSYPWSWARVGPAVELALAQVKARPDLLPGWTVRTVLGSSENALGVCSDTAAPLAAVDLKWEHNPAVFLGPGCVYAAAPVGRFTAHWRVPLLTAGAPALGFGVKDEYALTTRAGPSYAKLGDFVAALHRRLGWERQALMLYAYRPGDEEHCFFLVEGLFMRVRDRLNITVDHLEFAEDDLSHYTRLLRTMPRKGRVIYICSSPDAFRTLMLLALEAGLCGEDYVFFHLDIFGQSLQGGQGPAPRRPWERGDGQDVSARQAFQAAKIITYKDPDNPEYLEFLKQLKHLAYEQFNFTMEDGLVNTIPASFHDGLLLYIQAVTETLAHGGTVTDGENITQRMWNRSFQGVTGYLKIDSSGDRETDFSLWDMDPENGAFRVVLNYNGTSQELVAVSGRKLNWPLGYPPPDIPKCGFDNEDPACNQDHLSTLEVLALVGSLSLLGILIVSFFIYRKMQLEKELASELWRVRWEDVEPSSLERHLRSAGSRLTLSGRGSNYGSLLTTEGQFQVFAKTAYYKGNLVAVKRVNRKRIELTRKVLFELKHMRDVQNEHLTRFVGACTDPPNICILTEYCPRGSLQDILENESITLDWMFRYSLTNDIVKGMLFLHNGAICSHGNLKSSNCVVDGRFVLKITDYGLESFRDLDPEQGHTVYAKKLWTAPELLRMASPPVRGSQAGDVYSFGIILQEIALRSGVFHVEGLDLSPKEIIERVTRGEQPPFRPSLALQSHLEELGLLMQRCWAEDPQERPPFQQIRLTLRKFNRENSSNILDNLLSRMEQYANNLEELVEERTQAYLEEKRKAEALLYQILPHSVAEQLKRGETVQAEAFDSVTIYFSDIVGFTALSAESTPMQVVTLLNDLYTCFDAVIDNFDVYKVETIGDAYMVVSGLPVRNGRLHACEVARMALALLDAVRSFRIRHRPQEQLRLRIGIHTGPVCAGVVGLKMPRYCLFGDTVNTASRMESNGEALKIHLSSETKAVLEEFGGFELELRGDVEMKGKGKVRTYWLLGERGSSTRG
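Compound pre-incubated 30 min at room temperature on GloSensor-loaded HEK293 cells stably carrying hNpr1 and the pGS-40F cGMP biosensor. Stimulation uses hNppA at 0.1 nM final; luminescence is taken at baseline and 20 min post-agonist.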
FLuc SDR no ATP = stabilizes firefly luciferase without ATP | shares compounds with FLuc inh-1 | Purified FLuc-C-HiBiT, Nano-Glo HiBiT luminescence, no ATP | Potency, µM (titrated, usually from 32.7 µM), for inactives: at the top dose activation (signal gain), most hits filed as activators | 1,300 tested, 7.8% active | AID 1963318; further: nearly all actives have a fitted effect of over 55% in size
FLuc SDR ATP = binders stabilizing firefly luciferase, plus ATP; shares compounds with FLuc inh-1; purified FLuc-C-HiBiT + ATP, HiBiT complementation luminescence; Potency, µM (top dose mostly 32.7 µM), for inactives: at the top dose activation (gain of signal), most hits filed as activators; 1,300 tested, 8.7% active; AID 1963319;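 further: signal reports ligand binding via conformational change of the enzyme rather than luciferase catalysis; % of control where 0% means no effect; nearly all actives have a fitted effect of over 55% in size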
FLuc inh-2 = blocks firefly luciferase enzymatic activity; shares compounds with FLuc inh-1; AID 1963320; purified FLuc-C-HiBiT enzyme, luciferin luminescence; Potency, µM (top dose mostly 32.7 µM), for inactives: top-dose activity change, negative = inhibition, usual class: inhibitors; 1,300 tested, 42% active; further: on the % scale 0 is the no-effect control and ±100 the full control effect; nearly all actives have a fitted effect of over 70% in size
* = called active by the depositor; i = inactive; u = inconclusive; x = no result shown; [ ] = dose if it differs, or a comment. The list is not random: actives were taken first. Their share in the collection is about 7.4%. Unless noted, the call rests on the fitted dose curve; in most records, active means well fitted curve in the direction sought with a large enough effect; inconclusive means small, poorly fitted or top-dose-only effect, or another doubt; inactive means no such curve, though single readings can be large; an effect the other way counts as inactive or inconclusive. Potency means the concentration at half of the fitted maximal effect.

SMILES	FLuc inh-1	HEK293 tox	NIH3T3 tox	SNCA expr inhib	SNCA viab count	hNpr1 antagonist	FLuc SDR no ATP	FLuc SDR ATP	FLuc inh-2
CCN(CC)CCOc1ccc(-c2nc3cc(Cl)ccc3s2)cc1	x	x	x	x	x	x	21%[65.7 µM]	13%[65.7 µM]	u
C[S+](=O)([O-])CCn1ncc2cc(OCc3cccc(-c4cccc(O)c4)c3)ccc21	4µM*	71µM*	u	15%[87.6 µM]	-29%[87.6 µM]	u	25%[49.3 µM]	15%[49.3 µM]	u
COc1cccc(-n2cnc3c(N/N=C/c4ccncc4)ncnc32)c1	x	x	x	x	x	x	24%	14%	u
CN1CCN(c2ccc(-c3cccc(NC(=O)C4CCCCC4)c3)nn2)CC1	14µM*	u	u	51%	-1%	-11%	27%	18%	8.8µM*
CC(=O)Nc1cccc(-c2ncc3c(n2)OCCN(Cc2ccc(F)cc2F)C3=O)c1	i	u	u	-3%[87.6 µM]	-1%[87.6 µM]	-6%[70.6 µM]	x	x	x
O=C(c1cccs1)N1CCCC(n2cc(-c3nc(C4CC4)no3)nn2)C1 (stereo not given)	i	-16%	-30%	4%	-3%	-6%	x	x	x
c1ccc(Nc2cc3c(cn2)CN(CC2CCOC2)CCN3)cc1 (stereo not given)	x	x	x	x	x	x	17%[49.3 µM]	11%[49.3 µM]	u
CCN(C(=O)CN1C(=O)NC2(CCOCC2)C1=O)c1ccccc1	i	9%	-3%	-1%	-4%	19%	x	x	x
COc1ccc(OC)c(C2CCN(c3ncncn3)C2)c1 (stereo not given)	i	u	u	11%	-16%	4%	x	x	x
O=C(O)CCSc1nnc(-c2ccc(Cl)cc2Cl)o1	x	x	x	u	15%	x	u	0.7µM*	0.5µM*
O=S(=O)(c1cccc(Cl)c1)n1c(/C=C/c2ccccc2Cl)nc2ccccc21	x	x	x	u	-23%	x	1.6µM*	u	0.18µM*
CCNC(=O)N1CCC(Oc2ccccc2-c2nc(-c3cnccn3)no2)C1 (stereo not given)	i	-3%	-6%	12%	-6%	0%	x	x	x
O=C(O)C1CN(Cc2ccc(-c3nc4cc(Cc5ccccc5F)ccc4s3)c(F)c2)C1	x	x	x	x	2%[12.5 µM]	x	15%[5.62 µM]	9%[5.62 µM]	4%[5.62 µM]
Cc1cc(NC(=O)c2ccc(CN3CC[C@H](O)C3)cc2)ccc1F	0.89µM*	u	u	u	-14%	10µM*	u	u	2µM*
Cc1ccc(-c2cc3c(=O)n(CCNC(=O)c4ccc(N(C)C)cc4)ccn3n2)c(C)c1	2.5µM*	u	-16%	95%	0%	-18%	20%	14%	u
Cc1cc(C(=O)N2C[C@@H](COCC3CC3)[C@H](c3ccncc3)C2)no1	i	-5%	u	-7%	2%	-9%	x	x	x
CC1(COc2cccnc2)COc2ccc(C(=O)NCc3cnccn3)cc2N1 (stereo not given)	i	u	-15%[138 µM]	-26%[87.6 µM]	15%[87.6 µM]	-2%[70.6 µM]	x	x	x
CC1CCCN(c2ncnc3c2cnn3-c2ccc(F)cc2)C1 (stereo not given)	x	x	x	u	9%	x	2.2µM*	u	0.7µM*
COc1ccc(Nc2cc(C(=O)NC3CCC(C)CC3)c3ccccc3n2)cc1OC (stereo not given)	x	x	x	166%	-14%	x	21%	13%	-4%
COc1ccc(CNC(=O)C[C@@H]2C[C@@H](C(C)C)[C@H](CNC(=O)c3cccnc3)C=C2C)cc1	14µM*	u	u	3%	-13%	-13%	11%	10%	7%
O=C(NC1CCCN(c2cc(-c3ccc(F)cc3)[nH]n2)C1)c1ccc2ncccc2c1 (stereo not given)	4.5µM*	u	u	2%	-14%	-19%	-3%	-3%	8.8µM*
Cc1ccc(-n2ncc3c(N4CCN(C)CC4)ncnc32)cc1	x	x	x	-45%	-7%	x	23%	u	5.6µM*
COc1ccc(Nc2ccnc(N3CCCC(C(=O)NCCc4ccccc4)C3)n2)cc1 (stereo not given)	x	u	u	27%	-8%[12.5 µM]	x	x	x	x
O=C1c2cnc(-c3cccc(F)c3)nc2OCCN1c1ccccc1	0.89µM*	100µM*	u	-25%[87.6 µM]	-2%[87.6 µM]	-29%[70.6 µM]	u	u	14µM*
COc1ccc(-c2noc(Nc3ccccc3)n2)cc1	1.1µM*	u	-26%	113%	-4%	10µM*	30%	u	2.2µM*
SMILES	FLuc inh-1	HEK293 tox	NIH3T3 tox	SNCA expr inhib	SNCA viab count	hNpr1 antagonist	FLuc SDR no ATP	FLuc SDR ATP	FLuc inh-2
Clc1ccc(-n2ncc3c(NC4CCCC4)ncnc32)cc1	x	x	x	-21%	-23%	x	u	u	1.2µM*
O=C(Nc1ccc(C2(C(=O)NCC3CC3)CCCCC2)cc1)C1CC1	i	-8%	-4%	6%	3%	4%	x	x	x
COc1cccc(-c2cccc(COc3cnc4c(ccn4CC(=O)O)c3)c2)c1F	13µM*	-12%[172 µM]	u	u	1%[87.6 µM]	2%[70.6 µM]	18%[49.3 µM]	10%[49.3 µM]	13µM*
NC(=O)CC1CCN(c2ncnc3c2cnn3-c2ccccc2)CC1	x	x	x	x	x	x	10%	11%	-18%
Cc1cccc(N2CCN(c3ncnc4c3cnn4-c3ccc(Cl)cc3)CC2C)c1 (stereo not given)	x	x	x	u	10%	x	x	x	x
COCCN(C)C(=O)c1ccc2c(c1)NC(C)(COc1cccnc1)CO2 (stereo not given)	i	u	u	-27%[87.6 µM]	9%[87.6 µM]	u	x	x	x
COc1cccc(C(=O)NCCn2ccn3nc(-c4ccc(C)cc4C)cc3c2=O)c1OC	5.6µM*	u	u	73%	5%	-5%	31%	19%	9.9µM*
CC(C)(O)CCc1ccc(C(=O)NCCSc2ccccn2)cc1	2.8µM*	u	-36%	26%	-7%	-15%	16%	19%	u
Cc1cccc(NC(=O)N2CCc3c(C(=O)N(C)Cc4ccco4)cccc32)c1	u	u	u	2%	-30%	-19%	x	x	x
Cc1nn(C)c(C)c1-c1cc(C(=O)N[C@H]2CC[C@H]2NC(C)C)n(C)n1	i	-26%	-10%	1%	-6%	4%	x	x	x
O=C(NCCc1cccs1)c1cccc2c1CCN2C(=O)Nc1ccc(F)cc1	1.3µM*	u	u	-40%	-12%	u	20%	1.4µM*	0.79µM*
CCOC(=O)c1ccc(Nc2nc(-c3ccccc3)no2)cc1	u	u	u	84%	-5%	-30%	x	x	x
CCCOc1ccc(Cl)cc1CNC(=O)C1CCN(CC(N)=O)CC1	i	-3%	1%	12%	1%	-3%	x	x	x

Screens deposited in PubChem BioAssay by National Center for Advancing Translational Sciences (NCATS).
